Data: PubChem BioAssay AID588342 (National Center for Advancing Translational Sciences (NCATS), 2011)
Among all 360,000 compounds or so, about 25,000 (6.9%) were called active. A call without a number means that no potency is given here. Inconclusive results (about 9%) are left out. Calls come from the whole dose curve; as a rule, active = well fitted inhibition curve with a large enough effect; inconclusive = small, poorly fitted or top-dose-only effect; inactive = flat fitted curve, though single readings scatter. This excerpt belongs to a sample that is enriched for actives.

Target: Luciferin 4-monooxygenase (Photinus pyralis) (UniProt P08659)
Test: qHTS profiling assay for firefly luciferase inhibitor/activator using purifed enzyme and Km concentrations of substrates (counterscreen for miR-21 project); note: nearly all actives have a fitted effect of over 55% in size
Details: purified FLuc, luminescence inhibition; series mostly up to 57.5 µM
How it was run: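 Biochemical qHTS of compounds, final roughly 60 µM downward over six points, against 10 nM purified firefly luciferase using Km concentrations of substrates (10 uM D-luciferin, 10 uM ATP) in Tris acetate pH 7.5 buffer; luminescence output.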
Potency is the fitted concentration of half-maximal effect.

Luciferin 4-monooxygenase (Photinus pyralis), sequence (P08659 whole entry, looked up): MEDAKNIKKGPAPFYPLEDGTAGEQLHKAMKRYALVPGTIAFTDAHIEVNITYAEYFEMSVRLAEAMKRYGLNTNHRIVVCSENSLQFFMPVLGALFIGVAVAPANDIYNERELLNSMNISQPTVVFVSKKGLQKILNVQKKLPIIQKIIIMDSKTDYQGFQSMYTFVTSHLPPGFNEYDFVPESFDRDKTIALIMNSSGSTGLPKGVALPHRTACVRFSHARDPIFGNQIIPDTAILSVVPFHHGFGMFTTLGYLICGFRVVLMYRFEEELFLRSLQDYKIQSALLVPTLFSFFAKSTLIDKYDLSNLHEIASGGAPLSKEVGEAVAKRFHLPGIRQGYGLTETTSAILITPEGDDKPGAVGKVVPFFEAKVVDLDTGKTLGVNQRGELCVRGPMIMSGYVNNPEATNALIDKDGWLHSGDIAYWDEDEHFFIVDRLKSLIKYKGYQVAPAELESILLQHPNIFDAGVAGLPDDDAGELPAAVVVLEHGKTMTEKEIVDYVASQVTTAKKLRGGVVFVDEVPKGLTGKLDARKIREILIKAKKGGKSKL

| SMILES | Potency |
| --- | --- |
| O=C(Cc1cccs1)Nc1ccc([N+](=O)[O-])cc1 | inactive |
| CC1=C(C(=O)OCc2ccc(C)cc2)C(c2ccccc2Cl)CC(=O)N1 (configuration not stated) | inactive |
| COc1ccccc1N1CCN(/N=C/c2ccc(O)cc2O)CC1 | 7.57 µM (active) |
| Cc1nc2ccn(Cc3cccs3)c(=O)c2cc1C(=O)NCc1ccc(Cl)cc1 | inactive |
| COc1ccc(N2CCN(C(=O)c3ccc4c(Cl)c5c(nc4c3)CCCC5)CC2)cc1 | inactive |
| CCCCN(CC)CCNC(=O)CCNC(=O)Cn1ccc2ccccc2c1=O | inactive |
| O=C(Nc1cccc(C(=O)N2CCCC2)c1)c1ccccc1 | inactive |
| COc1ccc(CNC(=O)C2=Cc3cccc(OC)c3OC2)cc1OC | inactive |
| CCc1cccc(CC)c1NC(=O)Cn1c(=O)c(-c2cc(C)ccc2NC(C)=O)nc2ccccc21 | inactive |
| CCOc1cccc(/C=C/c2ccc3ccccc3n2)c1OC(C)=O | 7.57 µM (active) |
| C/C(=N\NC(=O)CC(C)C)c1c(C(F)(F)F)[nH]n(-c2nc3ccccc3s2)c1=O | 5.36 µM (active) |
| CCN(CC)CCN1C(=O)C(=O)/C(=C(/O)c2ccc(OC)c(OC)c2)C1c1ccccn1 (configuration not stated) | inactive |
| Cc1ccc(-c2cc(C(=O)NCc3cn(C)nc3C)c3cc(Br)ccc3n2)cc1 | 1.9 µM (active) |
| CC(=O)Oc1ccccc1C1=NN(C(C)=O)C(c2ccccc2)C1 (configuration not stated) | inactive |
| O=C(NNC(=O)c1cccnc1)Nc1ccccc1 | inactive |
| Cn1nc(-c2ccccc2)c(-c2ccccc2)c(C(=O)Nc2ccc(S(N)(=O)=O)cc2)c1=O | inactive |
| O=C(Nc1ccccc1)c1ccccc1NC(=O)C(F)(F)F | inactive |
| COc1cc(OC)c(OC)cc1/C=C/c1nc2ccccc2c(=O)n1-c1ccc(Br)c(C)c1 | inactive |
| O=C(NCCc1ccc(F)cc1)c1ccc(S(=O)(=O)N2CCCCC2)cc1 | inactive |
| CC(C)CC(=O)NCC(c1ccc2c(c1)OCO2)N1CCN(c2ccc(F)cc2)CC1 (configuration not stated) | inactive |
| COc1ccc(NS(=O)(=O)c2ccc(C)c(C(=O)NNC(=O)c3csc(N4CCOCC4)n3)c2)cc1 | inactive |
| COc1ccc(/C=N/Nc2nc(-c3ccc(C)cc3)c(C#N)c(=O)[nH]2)cc1 | inactive |
| C=CCC(Nc1ccccc1)c1cccc(OC)c1OC (configuration not stated) | inactive |
| Cc1cccc(-c2nc(Nc3ccc(O)cc3)c3ccccc3n2)c1 | 19 µM (active) |
| COc1ccccc1-c1cc(C(=O)N2CCCCC2)no1 | 5.36 µM (active) |
| CCCCCCOc1ccc(OC(=O)c2cccnc2)cc1 | inactive |

| SMILES | Potency |
| --- | --- |
| O=C(OCc1ccccc1F)c1ccc2c(c1)OCCO2 | 6.01 µM (active) |
| O=C(CC(=O)N/N=C\c1cccc(Cl)c1Cl)NCc1ccccc1 | inactive |
| O=C(CCS(=O)(=O)c1cc(Br)cc2c1N(C(=O)C1CC1)CC2)Nc1ccc(C(F)(F)F)cc1 | inactive |
| O=S(=O)(Nc1ccc2nc(N3CCOCC3)sc2c1)c1ccccc1 | 21.3 µM (active) |
| Cc1ccccc1CSc1nnc(-c2cccnc2)n1N | inactive |
| Cc1ccccc1N1CC(c2nc3ccccc3[nH]2)CC1=O (configuration not stated) | inactive |
| Cc1ccc(-c2cc(C(=O)Nc3nn[nH]n3)c3ccccc3n2)c(C)c1 | 15.1 µM (active) |
| Cc1nccn1CC(=O)N/N=C/c1ccc(O)c(O)c1 | inactive |
| COc1ccccc1CNC(=O)CCn1c(=O)c2ccccc2n(CC(=O)Nc2cccc(Cl)c2)c1=O | inactive |
| COc1ccc(-c2cc(=O)oc3cc(OCC(=O)N(C)C4CCS(=O)(=O)C4)ccc23)cc1 (configuration not stated) | inactive |
| CCCCNC(=O)C1CCC(CNS(=O)(=O)c2ccc(NC(C)=O)cc2)CC1 (configuration not stated) | inactive |
| O=C(NNC(=O)c1ccc(Cl)cc1Cl)c1cccs1 | 12 µM (active) |
| CCn1c(/C=N/NC(=O)c2ccc(OC)cc2)nc2ccccc21 | 13.5 µM (active) |
| Cn1c(-c2ccc(C(F)(F)F)cc2)cc2onc(-c3ccccc3)c2c1=O | 0.536 µM (active) |
| Cc1ccc2oc(=O)c3cnn(CC(=O)NCc4ccccc4Cl)c3c2c1 | inactive |
| O=C(COC(=O)Cc1c[nH]c2ccccc12)NCCc1ccccc1 | inactive |
| Cc1cc(Cl)c2oc(C(=O)N3CCC(O)(c4ccccc4)CC3)c(C)c2c1 | inactive |
| COc1ccc(S(=O)(=O)c2cn(C)c3cc(N4CCCCC4)c(F)cc3c2=O)cc1 | inactive |
| O=C(Nc1ccc(F)cc1)C(=O)c1cn(CC(=O)N2CCOCC2)c2ccccc12 | 2.69 µM (active) |
| O=C(CSc1nnc(COc2ccc(Cl)cc2)n1Cc1ccco1)N1CCNC1=O | inactive |
| Cc1nnc(SCc2cc(=O)c3cc(F)ccc3[nH]2)n1C | inactive |
| CCN(Cc1ccccc1)Cc1c(O)ccc2c(=O)c(-c3ccc(Cl)cc3Cl)coc12 | inactive |
| CC(=O)c1cccc(NC(=S)N2CCN(S(C)(=O)=O)CC2)c1 | inactive |
| COc1cc(C(=O)NC(=S)NCc2ccco2)cc(OC)c1OC | inactive |
| Cc1ccc2nc(Nc3ccccc3)cc(C)c2c1 | 23.9 µM (active) |
| CCOc1ccc(C(=O)Nc2cccc(SC)c2)cc1 | 6.01 µM (active) |

| SMILES | Potency |
| --- | --- |
| CCCN(CCC)CCCNC(=O)Cn1ncc2c3ccccc3n(Cc3ccccc3)c2c1=O | inactive |
| O=C(CCS(=O)(=O)c1ccccc1)N(Cc1cccnc1)c1nc2c(F)cccc2s1 | inactive |
| CC(C)Cc1nnc(NC(=O)CCNC(=O)c2ccccc2Cl)s1 | inactive |
| CC1=NN(C(=O)CCCc2ccccc2)C(O)(C(F)(F)F)C1 (configuration not stated) | inactive |
| O=C(CSc1nc2ncccc2[nH]1)Nc1ccc2c(c1)OCCO2 | 15.1 µM (active) |
| O=c1cc2nc(-c3ccccc3)nc(SCCOc3ccc(Cl)cc3)n2[nH]1 | inactive |
| O=C(NCc1ccco1)c1nn2cccnc2c1Cl | inactive |
| CCc1ccc(CNC(=O)CCc2nc(-c3cccs3)no2)cc1 | inactive |
| CCC(=O)Nc1c(C)n[nH]c1C | inactive |
| CC(C)Nc1nnc(SC(C)C(=O)N(C)C2CCCCC2)s1 (configuration not stated) | inactive |
| COc1cc(CO)ccc1OCC(=O)Nc1cccc2ccccc12 | 10.7 µM (active) |
| CCc1c(C)sc(NC(=O)C2c3ccccc3Oc3ccccc32)c1C(=O)OC(C)C | inactive |
| CNC(=O)c1nnc(Cc2ccc(Cl)cc2)o1 | inactive |
| COc1ccc(NC(=O)CCc2nnc3n(CC(C)C)c(=O)c4ccccc4n23)cc1OC | inactive |
| CN1C(=O)/C(=C\c2cc(Br)cs2)c2ccccc21 | 4.26 µM (active) |
| COc1ccc(NC(=O)CN2C(=O)COc3ccc(S(=O)(=O)N4CCOCC4)cc32)cc1 | inactive |
| COC(=O)c1cc(Oc2ccc(S(=O)(=O)N3CCOCC3)cc2[N+](=O)[O-])cc(C(=O)OC)c1 | inactive |
| COc1ccc(NC(=O)C2CCCN(S(=O)(=O)c3c(C)[nH]c(=O)[nH]c3=O)C2)c(OC)c1 (configuration not stated) | inactive |
| COc1ccc(CCNCc2c(-c3ccccc3)n(C)c3ccccc23)cc1 | inactive |
| O=C(COc1ccccc1F)Nc1ccc(C(=O)OCc2cc(=O)n3nc(C4CC4)sc3n2)cc1 | inactive |
| CCOC(=O)/C(C#N)=C/c1ccc(OCC(=O)Nc2ccccc2)c(OC)c1 | inactive |
| Cc1ccc(C)c(C(C)NC(=O)C2CCCO2)c1 (configuration not stated) | inactive |
| Cc1cccc(N(CC(=O)Nc2ccc(-c3nc4ccc(C)cc4s3)cc2)S(C)(=O)=O)c1 | 5.36 µM (active) |
| COc1ccc(CCNC(=O)CCc2c(C)nc3c(c(C)nn3-c3ccc(C)c(C)c3)c2C)c(OC)c1OC | inactive |
| CCn1cc(C(=O)NCCc2ccccc2)c(=O)c2cc(S(=O)(=O)N3CCCCCC3)ccc21 | inactive |
| Cc1c(Cl)cnc(NC(=O)COC(=O)c2ccc(S(=O)(=O)NCc3ccco3)cc2)c1Cl | inactive |

| SMILES | Potency |
| --- | --- |
| CC(C)Oc1ccc(/C=C(\NC(=O)/C=C/c2ccco2)C(=O)NCCc2nc3ccccc3[nH]2)cc1 | inactive |
| Cn1c(=O)n(C)c2cc(/C=N/NC(=O)c3cccc(Br)c3)ccc21 | inactive |
| CCOC(=O)c1cc(-c2ccc(OC)c(S(=O)(=O)Nc3ccc(OC)cc3OC)c2)on1 | inactive |
| Cc1cc(Nc2cccc(C(F)(F)F)c2)nc2ccc(NC(=O)c3ccc(=O)[nH]c3)cc12 | inactive |
| CC(C)(C)Nc1c(-c2cccs2)nc2ccccn12 | inactive |
| COc1ccccc1C(=O)Oc1ccc(N2C(=O)CCC2=O)cc1 | inactive |
| CCOc1[nH]n(-c2ccc(Cl)cc2)c(=O)c1C=Nc1ccc(O)cc1 | inactive |
| CCC1CCCCN1S(=O)(=O)c1ccc(NC(=O)c2cc(=O)c3ccccc3o2)cc1 (configuration not stated) | inactive |
| COc1ccc2c(c1)C(c1cccs1)=NNC(c1cccnc1)=N2 | inactive |
| Cc1ccc(NC(=O)c2nc(S(=O)(=O)Cc3cccc(C)c3)ncc2Cl)cc1 | inactive |
| COC(=O)[C@H](Cc1ccccc1)NC(=O)Nc1ccc(OC)cc1 | inactive |
| CC(C)(C)c1ccc(C(=O)NCC(c2ccco2)S(=O)(=O)c2ccc(F)cc2)cc1 (configuration not stated) | inactive |
| CC(=O)NCc1ccc(-c2csc(NC(=O)CCCc3nc4ccccc4c(=O)[nH]3)n2)cc1 | inactive |
| CCCCCOC(=O)c1ccc(N2C(=O)C3C4C=CC(C4)C3C2=O)cc1 (configuration not stated) | inactive |
| CC(=NCC1CCCO1)c1c(O)[nH]c(=O)[nH]c1=O (configuration not stated) | inactive |
| COc1ccc(/C=C/CN2CCN(Cc3ccc(C)cc3)C(CCO)C2)cc1 (configuration not stated) | inactive |
| COc1ccc(C2=NC(c3ccncc3)=Nc3ccc(Br)cc3N2)cc1 | inactive |
| Cc1ccc(-n2ncc3c(Nc4cccc(C(=O)O)c4)ncnc32)cc1 | 0.953 µM (active) |
| CCOCCCNC(=O)c1cn(CC)c2ccc(S(=O)(=O)N3CCc4ccccc4C3)cc2c1=O | inactive |
| COc1ccc(C(=O)NNS(=O)(=O)c2ccc(C)cc2)cc1 | inactive |
| O=C(CSc1nnc(CN2CCCC2)n1-c1ccc(F)cc1)c1ccc2c(c1)OCO2 | inactive |
| Cc1ccc(CN2CCc3nc(N4CCN(C)CC4)ncc3C2)cc1 | inactive |
| COc1ccccc1C(=O)NNC(=O)c1ccc(NC(=O)c2ccccc2)cc1 | inactive |
| CCc1ccccc1NC(=O)c1cnn(-c2ccc(F)cc2)c1C1CCNCC1 | inactive |
